High-throughput results (PubChem BioAssay)
Tg IFNy HTS = T. gondii growth inhibition with IFN-gamma, primary screen, cell-based; 69,000 compounds, 3.8% hits; activity change, negative = inhibition, % (concentration not given with the values); Toxoplasma gondii growth in IFN-gamma-treated host cells; active compounds read low; AID 1259416, 2018; in the data active = activity change below about -70%, passing the limit was not always enough;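 note: host cells are HeLa cells infected with Toxoplasma gondii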
A number is an active result. Many of the other results were omitted from the sample, so hits are more common in it than they were.

Results for O=C(c1ccoc1)N1CC[C@@H]2C[C@H](c3nccs3)O[C@H]2C1 ?
Tg IFNy HTS: inactive

Results for Oc1ccc(OCc2ccccc2)cc1 ?
Tg IFNy HTS: inactive

Results for Cc1ccc(CNC(=O)Cn2ncc3c(N4CCN(c5ccccc5)CC4)ncnc32)cc1 ?
Tg IFNy HTS: inactive

How did CCN(CC)c1ncnc2c1cnn2CC(=O)NCc1ccc(C)cc1 do in these assays?
Tg IFNy HTS: -86

Results for COCCN1C(=O)CCc2cc(NC(=O)c3ccc(Cl)s3)ccc21 ?
Tg IFNy HTS: -78.1

What do the screens show for `CCN1CCN(CC(=O)N2CCCC(c3cc(=O)n4c(n3)CCCCC4)C2)CC1` (centres undefined)?
Tg IFNy HTS: inactive

What do the screens show for `C[C@]12CCC3c4ccc(O)cc4CCC3C1CCC2=O` (some centres undefined)?
Tg IFNy HTS: -79

What do the screens show for `CS(=O)(=O)N1C[C@@H](O)COC[C@H]2O[C@H](CC(=O)NCc3ccccc3)CC[C@@H]21`?
Tg IFNy HTS: inactive

What do the screens show for `COc1cc(OC)c(NC(=O)COc2nc(C)nc3ccccc23)cc1Cl`?
Tg IFNy HTS: inactive

How did O=C(COc1ccc(-c2cnc3ccccc3n2)cc1)c1cccs1 do in these assays?
Tg IFNy HTS: -85.4

What do the screens show for `COc1ccc(CNC(=O)Cn2ncc3c(N4CCCCCC4)ncnc32)cc1`?
Tg IFNy HTS: inactive

How did CCOc1c2ccccc2nc2ccccc12 do in these assays?
Tg IFNy HTS: -123.1

Results for COc1cc2oc(-c3ccc(O)cc3)cc(=O)c2c(OC)c1O ?
Tg IFNy HTS: -82

Results for O=C(Nc1cccc(C(F)(F)F)c1)N1CCC2(CC1)Nc1ccccc1-n1cccc12 ?
Tg IFNy HTS: inactive

What do the screens show for `COc1ccccc1/C=C/CN1CCN(C)C(C(=O)O)C1` (centres undefined)?
Tg IFNy HTS: inactive

How did COc1cccc(-c2ccc3n(c2=O)C[C@H]2[C@H](CO)[C@@H](C(=O)N(C)C)[C@@H]3N2C(=O)c2ccccn2)c1 do in these assays?
Tg IFNy HTS: inactive

What do the screens show for `COc1ccc(-c2cccc(-c3noc(C)n3)c2)c(OC)c1OC`?
Tg IFNy HTS: -75

How did Cc1nc(-c2ccc(Cl)cc2)sc1-c1csc(-c2ccc(Cl)cc2)n1 do in these assays?
Tg IFNy HTS: inactive

Results for Cc1ccc(C(=O)N2CCn3cc(CN(C)Cc4ccco4)nc3C2)o1 ?
Tg IFNy HTS: inactive

Results for CCOc1ccc(-c2nc(CN3C(=O)C(O)(c4ccccc4)c4ccccc43)c(C)o2)cc1 (centres undefined) ?
Tg IFNy HTS: inactive

How did Cc1noc(C)c1NC(=O)N1C[C@@H](O)COC[C@@H]2O[C@@H](CC(=O)N[C@H]3CCN(Cc4ccccc4)C3)CC[C@H]21 do in these assays?
Tg IFNy HTS: inactive

How did CCC1SC(=NC(=O)c2cccs2)NC1=O (centres undefined) do in these assays?
Tg IFNy HTS: inactive

How did Cc1cnc(CNC(=O)CC(=O)Nc2cc(Cl)ccc2C)cn1 do in these assays?
Tg IFNy HTS: inactive

How did Cc1cc(C)cc(N2CCN(Cc3ccc(-c4ccn[nH]4)o3)CC2=O)c1 do in these assays?
Tg IFNy HTS: inactive

What do the screens show for `COc1ccc2[nH]cc(CCNC(=O)c3ccc(N4CCCC4)c(S(=O)(=O)N4CCCC4)c3)c2c1`?
Tg IFNy HTS: inactive

How did COc1cccc(CC(=O)N2CCc3ncnc(NC4CC4)c3CC2)c1 do in these assays?
Tg IFNy HTS: inactive

Results for Cc1nc(C)n(CC(C)C(=O)Nc2cc3c(C)cc(=O)oc3cc2C)n1 (centres undefined) ?
Tg IFNy HTS: inactive

How did O=S1(=O)c2cccc3cccc(c23)N1Cc1cc2c(cc1Cl)OCO2 do in these assays?
Tg IFNy HTS: inactive

What do the screens show for `COc1ccc(-c2nc(NC3CCN(Cc4ccccc4)CC3)c3ccccc3n2)cc1`?
Tg IFNy HTS: inactive

Results for O=[N+]([O-])O[C@@H]1CO[C@H]2[C@@H]1OC[C@@H]2O ?
Tg IFNy HTS: inactive

What do the screens show for `Cc1oc(-c2ccc(NC(=O)c3cccc(Cl)c3)cc2)nc1Cn1cccn1`?
Tg IFNy HTS: inactive

Results for Cc1ccc(NC(=O)c2ccc(CN3CCN(C)CC3)cc2)cc1Nc1nc(-c2cccnc2)cs1 ?
Tg IFNy HTS: inactive

Results for COC(=O)c1c(NCc2cccc(OC)c2)c2cc(Cl)ccc2[nH]c1=O ?
Tg IFNy HTS: -114

Results for c1ccc(Cn2c3ccccc3c3ccccc32)cc1 ?
Tg IFNy HTS: inactive

How did Cc1ccc(S(=O)(=O)NCCc2sc(-c3ccccc3)nc2C)cc1 do in these assays?
Tg IFNy HTS: inactive

How did Clc1ccc(CNc2nc(SCc3ccccc3Cl)nc3ccccc23)cc1 do in these assays?
Tg IFNy HTS: inactive

Results for Cc1cc(C)c2c(c1)CC(C)(C)c1[nH]c(-c3ccc(Cl)cc3Cl)nc1-2 ?
Tg IFNy HTS: -71

Results for CO[C@H]1CN(C)C(=O)c2ccc(NS(C)(=O)=O)cc2OC[C@@H](C)N(CC2CC2)C[C@@H]1C ?
Tg IFNy HTS: inactive

What do the screens show for `Cc1cc(C)c2nc(C)cc(C(=O)Nc3ccccc3-c3ccccc3)c2c1`?
Tg IFNy HTS: inactive

What do the screens show for `c1csc(-c2nc(N3CCCCC3)ncc2-c2ccncc2)c1`?
Tg IFNy HTS: -98

Results for O=C(Nc1ccc(F)cc1)N1CC(=O)N2[C@@H](CO)[C@@H](c3ccc(C4=CCCC4)cc3)[C@@H]2C1 ?
Tg IFNy HTS: inactive

What do the screens show for `CCN1c2cc(C)ccc2-n2cccc2C12CCN(C(=O)Nc1ccccc1Cl)CC2`?
Tg IFNy HTS: -110

Results for Cc1ccc(-c2ccc([C@@H]3[C@@H](CO)N4C(=O)CN(C(=O)NC(C)C)C[C@H]34)cc2)cc1 ?
Tg IFNy HTS: inactive

How did CN1CCN(CCOc2cc(OC3CCOCC3)c3c(Nc4c(Cl)ccc5c4OCO5)ncnc3c2)CC1 do in these assays?
Tg IFNy HTS: inactive

How did Cc1c(Cl)cccc1NC(=O)CN1C(=O)CCc2cc(S(=O)(=O)N3CCC(C)CC3)ccc21 do in these assays?
Tg IFNy HTS: inactive

What do the screens show for `CCN1C(=O)CCc2cc(C(=O)NC3CCCCC3)ccc21`?
Tg IFNy HTS: inactive

What do the screens show for `Nc1n[nH]c(=O)c2cc(-c3ccc(Cl)cc3)[nH]c(=O)c12`?
Tg IFNy HTS: inactive

How did O=[Si]=O do in these assays?
Tg IFNy HTS: inactive

How did COc1ccc(-c2ccccc2[C@H]2[C@@H](C#N)N(C(=O)NC3CCCCC3)[C@H]2CO)cc1 do in these assays?
Tg IFNy HTS: inactive

How did CC(C(=O)O)N1C(=O)CSC1=S (centres undefined) do in these assays?
Tg IFNy HTS: inactive

What do the screens show for `O=c1ccc2cc(S(=O)(=O)Nc3cccc4c3CCCC4)ccc2[nH]1`?
Tg IFNy HTS: inactive

What do the screens show for `CCOc1ccc(NC(=O)CN2C(=O)CCc3cc(S(=O)(=O)N4CCC(C)CC4)ccc32)cc1`?
Tg IFNy HTS: inactive

What do the screens show for `CN(C)CCNC(=O)c1nc2c(n1C)CCN(c1ncccn1)C2`?
Tg IFNy HTS: inactive

How did O=S(=O)(Nc1ccc(F)c(Cl)c1)c1ccccc1Oc1ccc(Cl)cc1Cl do in these assays?
Tg IFNy HTS: inactive

What do the screens show for `O=S(=O)(NCC1CCN(S(=O)(=O)c2ccccc2)CC1)c1cccc2nonc12`?
Tg IFNy HTS: inactive

How did CC(=O)NC1CCN(Cc2nc(-c3cccc(Oc4ccccc4)c3)oc2C)C1 (centres undefined) do in these assays?
Tg IFNy HTS: inactive

Results for CNC(=O)c1ccccc1Nc1nc(Nc2ccc3c(c2OC)CCC[C@H](N2CCN(CCO)CC2)C3)ncc1Cl ?
Tg IFNy HTS: -75

What do the screens show for `N[C@@H](C(=O)O)[C@@H](OCc1ccccc1)C(=O)O` (racemic)?
Tg IFNy HTS: inactive
